Assay outcomes deposited in PubChem by several laboratories.
The list is not random: actives were taken first. Their share in the collection is about 4.5%.
BJeLR viability: kills HRASV12-expressing BJeLR cells; AID 1554; BJeLR (HRASV12) viability, CellTiter-Glo ATP luminescence, 48 h; 0.17% of 300,000 active; inhibition, % (test concentration not listed); in the data active means inhibition above about 50%
GDH-TPI inh: inhibits GDH-TPI coupling enzymes, artifact for Mtb FBA screen; GDH-TPI coupled enzyme counterscreen, NADH absorbance; inhibition, % at 4.8 µM; 1.2% of 360,000 active; AID 588335; in the data active means inhibition above about 30%
FBA Mtb inh: Mtb fructose-bisphosphate aldolase inhibition; P9WQA3; purified M. tuberculosis FBA, fluorescence read-out; inhibition, % at 1 µM; 2.3% of 360,000 active; in the data active means inhibition above about 27%
Target sequence (P9WQA3 whole entry, looked up): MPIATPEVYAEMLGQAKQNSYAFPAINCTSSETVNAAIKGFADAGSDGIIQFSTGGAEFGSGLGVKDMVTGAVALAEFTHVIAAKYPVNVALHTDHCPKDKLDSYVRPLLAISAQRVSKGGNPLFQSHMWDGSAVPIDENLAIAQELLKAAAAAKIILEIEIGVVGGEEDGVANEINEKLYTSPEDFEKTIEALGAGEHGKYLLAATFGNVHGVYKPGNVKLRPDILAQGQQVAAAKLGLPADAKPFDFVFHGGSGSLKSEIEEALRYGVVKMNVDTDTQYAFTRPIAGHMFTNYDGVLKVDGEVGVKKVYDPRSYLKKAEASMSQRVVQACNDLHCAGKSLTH
PrP UTR inh: suppresses PrP 5' UTR mRNA reporter expression; 0.35% of 340,000 active; cell-based PrP 5' UTR mRNA reporter, plate reader; AID 488862; inhibition, % (test concentration not listed); in the data active means inhibition above about 52%
PrPC surface inh: reduces human prion protein on the cell surface | P04156 | cell surface PrPC, TR-FRET read-out | inhibition, % at 13.8 µM | 0.43% of 370,000 active | AID 720596; in the data active means inhibition above about 24%
PfHsp40 yeast: restores yeast growth despite PfHsp40 toxicity. S. cerevisiae expressing PfHsp40, growth rescue, ATP luminescence. growth rescue, % at 12.5 µM. 0.68% of 340,000 active. AID 504582; in the data active means growth rescue above about 28%, passing the limit was not always enough;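 further: yeast W303a lacking pdr1 and pdr3 grown in galactose medium; growth measured after three days at 30 °C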
A number is an active result; – = inactive; ? = inconclusive; · = no result shown; + = active, no number.

SMILES | BJeLR viability | GDH-TPI inh | FBA Mtb inh | PrP UTR inh | PrPC surface inh | PfHsp40 yeast
COC(=O)c1sccc1-c1ccc(/C=N/OC(=O)c2ccccc2)o1 | – | 31 | – | – | – | –
CCc1cccc(CC)c1NC(=O)C1SC(=Nc2ccccc2C)C(c2nc3ccccc3s2)=C1N (stereo unspecified) | – | – | – | – | 24.5 | –
CCOC(=O)c1cc(C(=O)c2cc(F)ccc2O)coc1=N | – | – | – | – | – | –
S=C(NCc1ccccc1)N/N=C/c1cccs1 | – | 34.3 | – | – | – | –
O=C(Cn1c2ccccc2c(=O)c2ccccc21)Nc1ccccc1F | – | – | 150 | – | – | –
Cc1cc(=O)oc2cc(OC(=O)C3CCN(C(=O)c4ccc(F)cc4)CC3)ccc12 | – | – | 148 | – | – | –
CCOC(=O)CC[C@@]1(C(=O)OCC)C[C@@H](CC(=O)N2CCOCC2)C(=O)N2CCCC=C21 | · | · | · | · | – | ·
Cc1cc(NCCCCO)n2c(nc3ccccc32)c1C#N | – | – | + | – | – | –
CNC(C)c1cc(OC)ccc1OC (stereo unspecified) | – | – | – | – | – | 45
COc1ccc(-c2nnc(NC(=O)c3c(OC)cccc3OC)s2)cc1 | – | – | – | – | – | –
O=S1(=O)c2ccc(Br)cc2OC[C@@H](Cc2ccccc2)N1Cc1cn(Cc2ccccc2)nn1 | · | · | · | · | – | ·
COc1ccc(CNC(=O)CN2CCN(c3ccc(F)cc3)CC2)cc1 | – | – | – | – | – | –
COc1ccc(/C=C/C(=O)OCC(=O)c2c(N)n(C)c(=O)n(C)c2=O)cc1 | – | – | – | – | – | –
CC1CCc2c(sc3nc(C(C)(C)C)nc(N4CCN(C(=O)CCl)CC4)c23)C1 (stereo unspecified) | 85 | – | – | – | – | –
Cc1ccc(C(=O)N/C(=C/c2ccc(-c3cccc([N+](=O)[O-])c3)o2)C(=O)NC(C)(C)C)cc1 | – | – | – | – | – | –
Cc1c(O)ccc2c(-c3ccccc3)cc(=O)oc12 | – | – | – | – | – | –
CCC(=O)N(C)CCc1cc2c(c(OC)c1/C=N/Nc1ccc(C(=O)O)cc1)OCO2 | – | 50.6 | – | – | – | –
COP(=O)(O)C(Cc1ccccc1)NC(=O)OCc1ccccc1 (stereo unspecified) | · | · | · | · | – | ·
CN1CCSc2ccc(C(=O)Nc3cccc(F)c3)cc21 | – | – | – | – | – | –
Nc1[nH]c2cc(Cl)ccc2c1C(=O)N1CCOCC1 | · | · | · | · | – | ·
CCc1ccccc1N1C(=O)CC(N2CCc3ccccc32)C1=O (stereo unspecified) | – | – | – | – | – | 69
CCC(CO)Nc1cccc2c1S(=O)(=O)N(Cc1cn(Cc3cccc(C(F)(F)F)c3)nn1)Cc1ccccc1O2 (stereo unspecified) | · | · | · | · | – | ·
Nc1ccc(-c2nc3ccccc3[nH]2)cc1 | – | – | 117 | – | – | –
CC(c1ccc2c(c1)OCO2)n1c(=S)[nH]c2ccccc2c1=O (stereo unspecified) | · | – | – | – | – | 75
COc1ccc(/C=C/C(=O)c2ccc(OC)cc2OC)cc1 | – | 38.2 | – | – | – | –
SMILES | BJeLR viability | GDH-TPI inh | FBA Mtb inh | PrP UTR inh | PrPC surface inh | PfHsp40 yeast
COc1ccc(C(=O)NCCN2C(=O)C3C4C=CC(C4)C3C2=O)cc1OC (stereo unspecified) | · | · | · | · | – | ·
Cc1ccccc1/C=N/Nc1nc2ccccc2[nH]1 | – | – | 189 | – | – | ·
CCN(CC)S(=O)(=O)c1ccc(-c2nnc(SCc3nnc(-c4ccc(C)cc4)o3)n2CC)cc1 | – | – | – | – | – | 45
COC(=O)C[C@H]1C=C[C@@H](NC(=O)NC2CCCCC2)[C@@H](CO)O1 | · | · | · | · | – | ·
C=CC[C@@H](Cc1ccc(F)cc1)C(=O)OC[C@H]1CCCN1C(=O)[C@@H](CC=C)CC(=O)N(CCO)Cc1ccccc1 | · | – | – | – | – | ?
C=CCN1C(=O)[C@H](CC(=O)NCCCC)[C@@]2(C(=O)OCC)CCCC=C12 | · | · | · | · | – | ·
COC(=O)[C@@]12CCCCC3=C1N(CCC3)C(=O)[C@H]2CC(=O)N1CCN(C(=O)c2ccco2)CC1 | · | · | · | · | – | ·
Cc1oncc1C(=O)Nc1ccc2ccccc2c1 | – | – | – | – | – | –
COc1ccc(Cl)cc1NC(=O)NN1CCN(C)CC1 | – | – | – | – | – | –
COc1ccc(-c2ccc(C#N)c(OC)n2)cc1 | – | – | + | – | – | –
COc1ccc(-c2cc(=O)oc3cc(O)ccc23)cc1 | – | – | – | – | – | –
CCOCCCn1c(=N)c(S(=O)(=O)c2ccc(C)cc2)cc2c(=O)n3cc(C)ccc3nc21 | – | – | – | – | – | –
CCc1cccc(C)c1N=Cc1c(O)c2ccccc2oc1=O | – | – | – | – | – | –
C=CCn1cc(C(=O)c2cc(Br)ccc2O)cc(C#N)c1=O | – | 31 | – | – | – | –
NC(=O)c1ccccc1NC(=O)COc1ccc(Cl)cc1 | – | – | – | – | – | –
COc1ccc(C2SCC(=O)N2c2ccc(F)cc2)cc1 (stereo unspecified) | – | – | – | – | – | –
C=CCC[C@@H](Cc1ccc(F)cc1)C(=O)OC[C@H](C)NC(=O)[C@H](CC=C)CC(=O)N(CCO)Cc1ccccc1 | · | – | 134 | – | – | ?
O=C(c1ccc(Cl)cc1)N1CCN(c2ccc(F)cc2)CC1 | – | – | – | – | – | 109.7
C/C(=N\N=C(/N)SC1CC(=O)N(c2ccc(Cl)c(Cl)c2)C1=O)c1cccs1 (stereo unspecified) | – | – | – | – | – | 36.6
COc1ccc(S(=O)(=O)N(C)C)cc1NCC(=O)Nc1cccc(C#N)c1 | – | – | – | – | – | –
Cc1cccc(Nc2nc(N)nc(CCl)n2)c1 | 94 | – | – | – | – | –
Cc1ccc(S(=O)(=O)NC(=O)c2ccc(-c3ccc(C)c4ccccc34)o2)cc1 | – | – | 130.5 | – | – | –
CN1CCN(C(c2ccccn2)c2cc(Cl)c3cccnc3c2O)CC1 (stereo unspecified) | – | – | – | – | – | 401
O=C(CC1S/C(=N/N=C/C=C/c2ccccc2)NC1=O)Nc1ccc(C(=O)O)cc1 (stereo unspecified) | – | 57 | – | – | – | –
Cc1cc(=O)oc2cc(OCC(=O)N3CCOCC3)ccc12 | – | – | – | – | – | –
C=C1C(=O)[C@@]23[C@H](O)C[C@@H]4C(C)(C)CC[C@H](O)[C@]4(C)[C@@H]2C[C@H](O)[C@@H]1[C@H]3O | – | – | – | – | 25.3 | –
c1ccc(-c2nc(-c3ccccn3)no2)cc1 | – | – | – | – | – | –
O=C(c1nc2nc(-c3ccccc3)cc(C(F)(F)F)n2n1)N1CCOCC1 | – | – | – | – | – | –
NC(=Nc1ccccc1)NC(=O)c1nc(Cl)c(N)nc1N | – | – | – | – | – | –
CCN(C(=O)c1cc2c(=O)n3ccccc3nc2n1C)C1CCCCC1 | – | – | + | – | – | –
